The values that follow come from PubChem BioAssay (NCI).

Structures are written as SMILES. The panel holds about 83,000 compounds, 20% with a hit somewhere; the sample as a whole holds those more often.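 Treatment: one concentration, 48 hours, 96-well format. Scoring: percent growth, with anything below 10 considered active.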 Values without a mark were called inactive. Calls of active or inactive are those of the source.

Holding throughout (test): NCI-60 one-dose screen, 48 h (100 = growth as untreated, 0 = no growth, -100 = all killed)
Test [1] deals with SK-MEL-2 melanoma. Particulars: 10 µM unless noted.
Test [2] has as its system EKVX NSCLC. To be noted: 10 µM unless noted.
Test [3] relates to SN12C renal. Particulars: 10 µM unless noted.
Test [4] deals with UO-31 renal. To be noted: 10 µM unless noted.
Test [5] relates to TK-10 renal. To be noted: 10 µM unless noted.
Test [6] deals with ACHN renal. To be noted: 10 µM unless noted.
The subject of test [7] is CAKI-1 renal. To be noted: 10 µM unless noted.
Test [8] concerns A498 renal. Particulars: 10 µM unless noted.
Test [9] has as its system CCRF-CEM leukemia. Particulars: 10 µM unless noted.
Test [10] deals with MOLT-4 leukemia. To be noted: 10 µM unless noted.
Test [11] relates to SR leukemia. Particulars: 10 µM unless noted.
Test [12] deals with RPMI-8226 leukemia. To be noted: 10 µM unless noted.
Test [13] relates to OVCAR-8 ovarian. Particulars: 10 µM unless noted.
Test [14] deals with OVCAR-4 ovarian. Particulars: 10 µM.
The subject of test [15] is SK-OV-3 ovarian. Particulars: 10 µM unless noted.
In test [16] the test system is OVCAR-3 ovarian. Particulars: 10 µM unless noted.
Test [17] deals with HS 578T breast. Particulars: 10 µM unless noted.
Test [18] concerns NCI/ADR-RES ovarian. Particulars: 10 µM unless noted.
Test [19] has as its system IGROV1 ovarian. To be noted: 10 µM unless noted.

For `CCCCOC(=O)c1cccc([N+](=O)[O-])c1`, the growth is 113% in [1]; 93.4% in test [2]; 108% in test [3]; 94.7% in [4]; 111% in test [5]; 112% in [6]. The growth in test [7] was 105%; in test [8] it was 94.7%; in [9] it was 1.56% (active); in [10], 122%; in test [11], 132%; in test [12], 90.2%. In addition, the growth was 100% in [13]; 113% in test [14]; 109% in test [15]; 114% in test [16]; 114% in test [17]; 107% in [18].

`CC(=O)CC(=O)SC1=NCCS1`: the growth in test [1] is 131%; in [2], 111%; in test [3] it was 108%; in test [4] it was 98.9%; in [5], 110%; in [6], 108%. Also, the growth was 97.2% in [7]; 121% in test [8]; 87.2% in [9]; 98.8% in [10]; 102% in [11]; 98.1% in [12]. In addition, the growth was 99.3% in test [13]; 109% in test [14]; 112% in test [15]; 140% in test [19]; 113% in test [16]; 113% in test [18].

As to `Cc1ccc(S(=O)(=O)Oc2ccc(Br)cc2Br)cc1`, the growth in test [1] is 75.4%; in [2], 83.3%; in [3], 95.2%; in [4] it was 88.9%; in [5], 94.9%; in test [6] it was 95.6%. In addition, the growth was 65% in test [7]; 74.3% in [8]; 47.7% in test [9]; 47.5% in [10]; 22% in test [11]; 73.3% in [12]. The growth in [13] was 95.1%; in [14], 72.4%; in test [15] it was 79.4%; in test [19], 73.3%; in [16], 86.9%; in test [17] it was 87.7%. Further, the growth in test [18] was 62.3%.

In the case of `Clc1ccccc1/C=N\Nc1ccccn1`, the growth in [1] is 92.8%; in test [2] it was 76.2%; in test [3], 92.2%; in [4], 66.8%; in test [5] it was 66.7%; in [6], 87.7%. The growth in test [7] was 80.2%; in [8], 110%; in test [9], 95.1%; in [10] it was 83.5%; in [11], 90.5%; in test [12], 93.1%. For the same compound, the growth in test [13] is 90.1%; in test [14], 68%; in test [15] it was 84.1%; in [19], 64%; in [17], 99.4%; in test [18], 91.1%.

With `O=C1NC(=O)c2cc([N+](=O)[O-])cc3cccc1c23`, the growth is 107% in [1]; 94.2% in test [2]; 98.1% in test [3]; 66.4% in test [4]; 107% in test [5]; 103% in test [6]. The growth is 84.8% in test [7]; 87.1% in [8]; 89.8% in [9]; 115% in test [10]; 114% in [11]; 94.2% in [12]. Moreover, the growth in test [13] was 85.4%; in test [14], 95.7%; in test [15] it was 106%; in test [16], 112%; in test [17], 106%; in test [18] it was 95.9%.

Regarding `O=C(NNc1ccc(-c2ccccc2)nn1)c1ccccc1`, the growth was 107% in [1]; 95.2% in test [2]; 97.2% in test [3]; 89% in [4]; 107% in test [5]; 100% in test [6]. Further, the growth was 82.2% in [7]; 92.4% in test [8]; 107% in test [9]; 90.3% in test [10]; 103% in test [11]; 102% in test [12]. The growth in test [13] was 99.5%; in [14] it was 96%; in test [19], 99.3%; in test [16], 108%; in test [17] it was 103%; in [18], 102%.

Take `CCOC(CNC(=O)c1cccc([N+](=O)[O-])c1)OCC`: the growth in test [1] was 97.2%; in test [2], 97.4%; in [3], 92.7%; in [4], 81.8%; in [5], 82.8%; in test [6], 108%. Also, the growth was 89.9% in [7]; 84.5% in test [8]; 111% in test [9]; 100% in test [10]; 95.4% in test [11]; 141% in test [12]. Moreover, the growth in [13] was 95.3%; in [15], 108%; in test [16], 96.5%; in [18] it was 97.9%.

For the compound `CC1(C)CC[C@]2(C(N)=O)CC[C@]3(C)C(=CC[C@@H]4[C@@]5(C)C/C(=C/c6cccnc6)C(=O)C(C)(C)[C@@H]5CC[C@]43C)[C@@H]2C1`, the growth in [1] was -57.5% [100 µM] (active); in [2] it was 1.54% [100 µM] (active); in [3], -58.8% [100 µM] (active); in test [4], -95.1% [100 µM] (active); in [5], -14.8% [100 µM] (active); in [6], -61.1% [100 µM] (active). The growth was -30.6% [100 µM] (active) in [7]; -83.4% [100 µM] (active) in test [8]; 2.68% [100 µM] (active) in [9]; -9.98% [100 µM] (active) in test [10]; 8.68% [100 µM] (active) in test [11]; -37.1% [100 µM] (active) in test [12]. Moreover, the growth in test [13] is -21.6% [100 µM] (active); in test [15] it was 6.72% [100 µM] (active); in test [19], -29.5% [100 µM] (active); in [16] it was -64.2% [100 µM] (active); in [17] it was 1.61% [100 µM] (active); in [18], -25.7% [100 µM] (active).
